# HT1080-NT tox – kills 2HG-producing HT-1080-NT fibrosarcoma cells | HT-1080-NT fibrosarcoma viability, CellTiter-Glo ATP luminescence, 48 h | Potency, µM (highest dose often 46.1 µM), for inactives: top-dose activity, negative = less viability, usual class: cytotoxic | actives 1.6% (n = 360,000) | AID 686970;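 note: NT is the 2HG producing partner of a matched IDH1 knockdown line; 0% = DMSO-treated cells and -100% = media-only wells without cells; nearly all actives have a fitted effect of over 55% in size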
#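 Compounds were tested in concentration-response format on HT-1080-NT cells for 48 hours at 37 degrees C. Cell viability came from CellTiter-Glo luminescence; curves were classified by r2, response magnitude and activity.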
# HT1080 IDH1KD tx – toxicity to HT-1080 IDH1 knockdown cells (counter line); HT-1080 IDH1 knockdown viability, ATP luminescence, 48 h; Potency, µM (top dose mostly 46.1 µM), for inactives: at the highest dose activity, negative = toxicity, actives largely listed as cytotoxic; actives 2% (n = 360,000);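 note: 0% = DMSO wells and -100% = cell-free medium wells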
#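 CellTiter-Glo luminescence after 48 h compound exposure at 37 degrees C of IDH1-knockdown HT-1080 cells in 5% FBS RPMI. %Activity scaled between DMSO wells and cell-free media wells, with curves fitted and assigned curve classes.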
# KB-3-1 tox – KB-3-1 parental cell cytotoxicity | KB-3-1 viability, CellTiter-Glo ATP luminescence, 72 h | Potency, µM (series often up to 46.1 µM), most hits filed as cytotoxic | actives 1.4% (n = 400,000); note: nearly all actives have a fitted effect of over 60% in size
#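 72 h, 37 °C compound treatment of KB-3-1 parental cells; CellTiter-Glo added, 10 min, luminescence read. Data corrected against DMSO-only plates and normalized before curve fitting.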
# KB-V1 cytotox – kills drug-selected multidrug resistant KB-V1 cells. KB-V1 MDR cells viability, CellTiter-Glo, 72 h. Potency, µM (top dose mostly 46.1 µM), usual class: cytotoxic. actives 3.4% (n = 400,000); note: nearly all actives have a fitted effect of over 60% in size
#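 Readout: CellTiter-Glo luminescence, 10 min after addition. Cells: KB-V1 MDR subline, 72 h at 37 degrees C with compound. Analysis: corrected, normalized data fitted to concentration-effect curves.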
# The depositor's hits bear a star; i = inactive; ? = inconclusive; nt = not tested or not shown; ! = not confirmed by another sample. Shown are actives, neighbours in structure and some others; about 5.7% of the full set was active somewhere. Calls come from the whole dose curve; as a rule, active = well fitted curve in the direction sought with a large enough effect; inconclusive = small, poorly fitted or top-dose-only effect, or another doubt; inactive = no such curve, though single readings can be large; an effect the other way counts as inactive or inconclusive. Unless noted, % is set by controls: 0 for no effect and ±100 for the full control effect; potency is the fitted concentration of half-maximal effect.
SMILES,HT1080-NT tox,HT1080 IDH1KD tx,KB-3-1 tox,KB-V1 cytotox
Cc1ccc(OP(=O)(NCc2ccccc2)Oc2ccc(C)cc2)cc1,-1.2%,0.5%,?,14.6µM*
CC(=O)OC1C=CC2[C@H]3Cc4ccc(O)c5c4[C@@]2(CCN3C)C1O5 (stereo not given in full),18.0%,9.1%,i,i
COc1ccc(OCC(=O)N2CCN(Cc3c[nH]c4ccccc34)CC2)cc1,-0.5%,-0.2%,i,16.4µM*
CC1C(OC(=O)CCC(=O)NC(C)(C)CO)O[C@H]2OC3(C)CC[C@H]4[C@H](C)CCC1C24OO3 (stereo not given in full),?,10.3µM*,10.3µM*,13µM*
O=C(CN1CCOCC1)c1cccc([N+](=O)[O-])c1,nt,nt,?,i
Cc1ccc(NP(=O)(Oc2ccccc2)Oc2ccccc2)cc1,-17.4%,-5.6%,i,i
CC1=CC(=C2C(=O)NC(=S)NC2=O)C=C(C(F)(F)F)N1Cc1ccccc1,1.84µM*,1.64µM*,2.59µM*,11.6µM*
C=CCc1cc(C=C2C(=O)N(C)C(=O)N(C)C2=O)cc(OCC)c1OCc1ccccc1,?,?,?,16.4µM*
C[C@H]1[C@H](OC(=O)CCC(=O)NCc2ccc(C(=O)O)cc2)O[C@@H]2O[C@@]3(C)CC[C@H]4[C@H](C)CC[C@@H]1C24OO3,?,8.2µM*,8.2µM*,14.6µM*
CC(=O)c1cccc(-c2ccnc3c2CC(C(=O)NCCc2ccccc2)O3)c1 (stereo not given),?,?,2.31µM*,3.26µM*
C=C1C(=O)O[C@@H]2C[C@@H](C)[C@H]3C=CC(=O)[C@]3(O)C[C@@H]12,-19.0%,-16.1%,i,i
Cc1ccccc1-n1c(O)c(/C=C2/C(c3ccccc3)=Nc3ccccc32)c(=O)[nH]c1=O,?,?,2.06µM*,1.46µM*
CC(C)C[C@@H]1COc2cccc(N3CCN(C)CC3)c2S(=O)(=O)N1,3.4%,-0.8%,i,i
C[C@]12CC[C@H]3[C@@H](CCC4=CC(=O)CC[C@@]43C)[C@@H]1CC[C@@H]2O,?,-4.2%,10.3µM*,3.66µM*
CCCOP(=O)(OCCC)C(Nc1ccc(C(C)C)cc1)c1ccc([N+](=O)[O-])cc1 (stereo not given),?,?,?,11.6µM*
COc1ccccc1-n1c(-c2ccccc2F)nc2ccccc2c1=O,-9.8%,-14.0%,i,i
CCOC(=O)[C@]12Cc3cc(OC)ccc3[C@H]1N(Cc1ccccc1)C(=O)c1cc(OC)ccc12,-20.1%,-25.6%,?,i
C[C@H]1O[C@@H](O[C@H]2[C@@H](O)C[C@H](O[C@H]3[C@@H](O)C[C@H](O[C@H]4CC[C@@]5(C)[C@H](CC[C@@H]6[C@@H]5CC[C@]5(C)[C@@H](C7=CC(=O)OC7)CC[C@]65O)C4)O[C@@H]3C)O[C@@H]2C)C[C@H](O)[C@@H]1O,0.206µM*,0.146µM*,?,0.184µM*
COc1cccc(C(c2nnnn2Cc2ccccc2)N2CCC(n3c(=O)[nH]c4ccccc43)CC2)c1OC (stereo not given),20.6µM*,?,?,18.4µM*
COc1ccc(NC(=S)Nc2ncccc2C)c(OC)c1,7.08µM*,10µM*,i,i
CC(C)OP(=O)(OC(C)C)C(Nc1ccc([N+](=O)[O-])cc1)c1cccc([N+](=O)[O-])c1 (stereo not given),-16.6%,?,i,i
COc1ccc(CCNC2CCCCC2)cc1,11.5%,17.1%,i,i
CCC1(CCC(C)C)C(=O)NC(=O)N(c2ccccc2)C1=O (stereo not given),13.3%,16.4%,i,?
N#Cc1ccccc1NC(=O)c1cccn(Cc2ccccc2)c1=O,nt,nt,i,i
O=C(c1cccc(Cl)c1)C1CCCN(Cc2cccc3cnccc23)C1 (stereo not given),9.2µM*,?,?,i
SMILES,HT1080-NT tox,HT1080 IDH1KD tx,KB-3-1 tox,KB-V1 cytotox
COC(=O)C1=C(C(=O)OC)C2OC1c1cc3ccccc3cc12,?,3.26µM*,i,i
CC/C(=N\N1CCCCCC1)c1c(O)n(-c2ccccc2C)c(=O)[nH]c1=O,2.6%,3.9%,i,11.6µM*
COc1cc(CN=C(C)c2c(O)n(C)c(=O)n(C)c2=O)cc(OC)c1,0.7%,-2.7%,?,?
COc1ccc(-n2nnnc2C(C2CC2)N2CCC(n3c(=O)[nH]c4ccccc43)CC2)cc1 (stereo not given),?,?,i,?
CCOC(=O)[C@]12Cc3cc(C)ccc3[C@H]1N(C)C(=O)c1cc(OC)ccc12,?,16.4µM*,7.31µM*,i
O=c1[nH]c(=O)n(-c2ccccc2F)c(O)c1/C=C1\C=Nc2ccccc21,-23.9%,-15.2%,i,i
COc1ccc(CCNC(=O)c2c(N)n(CCN3CCOCC3)c3nc4ccccc4nc23)cc1,-1.3%,5.1%,?,?
CC(=O)O[C@H]1CCC2C3CCC4=CC(=O)CCC4=C3C=C[C@@]21C (stereo not given in full),0.0%,3.7%,?,8.2µM*
C/C=C1/C[N+]2(C)CCC34C(=C(C=O)[C@H]1C[C@@H]32)Nc1ccccc14 (stereo not given in full),?,19.4%,i,i
Cc1ccc(OC(=O)N(C)C[C@@H]2OCc3cnnn3CCCC(=O)N([C@@H](C)CO)C[C@@H]2C)cc1,3.6%,7.2%,i,i
O=C(Nc1ccc(F)cc1)Oc1ccc[nH]c1=O,?,20.6µM*,i,i
CC1(C)C(C(=O)NCc2ccco2)C1(C)C,0.6%,-2.7%,i,i
C[C@]12CCC3C(CC[C@H]4C[C@H](O)CC[C@]34C)C1C[C@@H](O)[C@H]2O (stereo not given in full),-9.9%,-0.8%,i,i
O=C(Nc1ccc(F)c([N+](=O)[O-])c1)c1cccn(Cc2ccccc2)c1=O,nt,nt,i,i
C[C@]12CCC(=O)C=C1CC[C@@H]1[C@@H]2CC[C@@]2(C)[C@H]1CC[C@]2(C)O,5.3%,-10.0%,i,?
Cc1cccc2sc(NC(=O)c3cccn(Cc4ccccc4)c3=O)nc12,nt,nt,i,i
O=c1[nH]c2ccccc2n1C1CCN(C(c2cc3ccccc3o2)c2nnnn2Cc2ccccc2)CC1 (stereo not given),10.3µM*,8.2µM*,?,?
COc1cc2cc(c1Cl)N(C)C(=O)CC(OC(=O)C(C)N(C)C(C)=O)C1(C)OC1C(C)C1CC(O)(NC(=O)O1)C(OC)C=CC=C(C)C2 (stereo not given),0.0041µM*,?,?,0.461µM*
COc1ccc(CN2CCCC(C(=O)c3cccc(Cl)c3)C2)cc1 (stereo not given),-0.6%,-1.2%,i,i
O=C1CC(c2ccc(C(F)(F)F)cc2)c2c(c3ccccc3oc2=O)O1 (stereo not given),nt,nt,i,i
COc1ccc(C[C@H]2NC[C@H](O)[C@H]2OC(C)=O)cc1,0.0461µM*,0.164µM*,0.326µM*,0.411µM*
CC(=O)[C@H]1CCC2C3CC[C@H]4C[C@@H](O)CC[C@]4(C)C3CC[C@@]21C (stereo not given in full),-5.3%,-2.1%,i,?
CCOC(=O)[C@]12Cc3ccccc3[C@H]1N(CCC(=O)OC)C(=O)c1cc(OC)ccc12,?,?,?,9.2µM*
CCC(NC(=O)OC(C)(C)C)C(=O)Oc1cc(C)cc2oc(=O)c3c(c12)CCC3 (stereo not given),13.5%,15.9%,i,14.6µM*

# Screens as filed in PubChem.
